Assay outcomes deposited in PubChem by National Center for Advancing Translational Sciences (NCATS).
RGS4 inhibitor: blocks human RGS4-accelerated GTP hydrolysis | AID 504845 | P49798 | 390,000 tested, 0.039% active | Potency, µM (series often up to 114 µM), for inactives: at the highest dose activity change, negative = inhibition, hits mostly inhibitors | Transcreener GDP fluorescence polarization, RGS4-accelerated GTP hydrolysis; also: potency is read from the fitted curve at half-maximal effect; % is scaled to controls: 0 for no effect and ±100 for the full control effect; nearly all actives have a fitted effect of over 75% in size
Target sequence (P49798 whole entry, looked up): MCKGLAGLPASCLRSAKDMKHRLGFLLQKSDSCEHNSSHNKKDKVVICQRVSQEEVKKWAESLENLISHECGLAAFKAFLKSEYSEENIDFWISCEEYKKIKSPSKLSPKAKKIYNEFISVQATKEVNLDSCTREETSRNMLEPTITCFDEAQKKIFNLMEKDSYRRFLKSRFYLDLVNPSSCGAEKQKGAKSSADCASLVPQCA
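MLSMR compounds (23 nl, pin-transferred) preincubated 10 min at room temperature with a 500nM (2x) first reagent, then RGS4 at 900nM (2x) plus Transcreener GDP mix added; fluorescence polarization (620/688 nm) read before and after 90 min at 30 °C.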
BRCA1 expr up: increases BRCA1 expression; MCF7-BRCA1-FFLuc reporter, luminescence, 48 h; response scale: scaled: vehicle 0%, 10 µM genistein 100%; Potency, µM (titrated, usually from 46.1 µM), for the others: top-dose activation, usual class: activators; 380,000 tested, 1.1% active; also: potency is read from the fitted curve at half-maximal effect; nearly all actives have a fitted effect of over 80% in size
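Activators of BRCA1 expression were detected as increased firefly luciferase luminescence in engineered MCF7 cells after 48 h compound incubation. Signals were scaled to genistein 10 microM as full activation.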
PTHR1 ag: PTHR1 (human) receptor agonism. Potency, µM (top dose mostly 115 µM), for inactives: at the top dose activation, most hits filed as activators. HEK293 GP2 PTHR1 cells, GloSensor cAMP luminescence, 1 h. 410,000 tested, 0.075% active; also: potency is read from the fitted curve at half-maximal effect; nearly all actives have a fitted effect of over 55% in size
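HEK-293-derived GP2 cells expressing PTHR1 and a GloSensor cAMP reporter, 3,000/well, plated overnight, given luciferin plus IBMX (each 0.5 mM as added) for 1 h at 37 °C, then compound for 1 h at 37 °C. Luminescence was read after 15 min at room temperature.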
D3 ag: D3 dopamine receptor (human) agonism | P35462 | D3R DiscoveRx beta-arrestin cells, luminescence, 90 min | max activation, % | 410,000 tested, 0.58% active | AID 652048; in the data active = max activation above about 30%; also: 0% is about no effect
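Agonist mode: compounds and dopamine controls were applied to plated cells for 90 min at 37 degrees C after an overnight attachment at 1500 cells/well. Luminescent read-out followed 30 - 60 minutes at room temperature with DiscoveRx detection reagent.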
DRD3 antagonist: blocks the human D3 dopamine receptor; P35462; D3R cells, DiscoveRx beta-arrestin luminescence, antagonist mode; stronger effect = lower value; max response, negative = inhibition, %; 360,000 tested, 2.5% active; in the data active = max response below about -50%; inconclusive = no clear call, values can overlap the other calls; also: % is scaled to controls: 0 for no effect and ±100 for the full control effect
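Cells expressing the human receptor were seeded at 1500 cells/well, incubated overnight at 37 degrees C in 5% CO2, then exposed to library compounds with dopamine controls for 90 minutes at 37 degrees C before luminescent detection.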
B2AR arrestin: beta2AR (human) beta-arrestin recruitment activity; beta-arrestin recruitment to beta2AR, cell-based reporter; Potency, µM (top dose mostly 46.1 µM), inactives show at the highest dose activation, usual class: activators; 330,000 tested, 0.02% active;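 also: potency is read from the fitted curve at half-maximal effect; 0% = DMSO controls and full agonism = EC100 isoproterenol or metaproterenol; nearly all actives have a fitted effect of over 65% in size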
Target sequence (P07550 whole entry, looked up): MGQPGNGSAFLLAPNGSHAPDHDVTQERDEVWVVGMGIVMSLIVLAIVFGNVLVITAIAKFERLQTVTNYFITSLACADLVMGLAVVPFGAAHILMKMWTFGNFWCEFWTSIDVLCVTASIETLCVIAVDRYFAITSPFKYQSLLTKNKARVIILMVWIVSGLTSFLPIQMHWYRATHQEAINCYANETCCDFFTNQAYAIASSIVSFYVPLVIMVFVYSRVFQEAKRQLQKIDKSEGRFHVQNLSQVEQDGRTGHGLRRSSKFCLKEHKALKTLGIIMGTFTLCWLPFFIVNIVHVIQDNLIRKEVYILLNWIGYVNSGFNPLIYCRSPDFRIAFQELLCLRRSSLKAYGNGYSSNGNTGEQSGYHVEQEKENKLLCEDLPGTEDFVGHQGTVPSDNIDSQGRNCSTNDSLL
The depositor's hits bear a star; i = inactive; ? = inconclusive; · = no result given; ! = not active in a repeat; [ ] = dose if it differs, or a comment. Shown are actives, neighbours in structure and some others; about 3.7% of the full set was active somewhere. Unless noted, calls follow the shape of the dose curve; as a rule, active = well fitted curve in the direction sought with a large enough effect; inconclusive = small, poorly fitted or top-dose-only effect, or another doubt; inactive = no such curve, though single readings can be large; an effect the other way counts as inactive or inconclusive.

SMILES | RGS4 inhibitor | BRCA1 expr up | PTHR1 ag | D3 ag | DRD3 antagonist | B2AR arrestin
CN1C2CCC1CC(OC(c1ccccc1)c1ccccc1)C2 (stereo not given) | 12%[56.9 µM] | 4% | 3% | -21 | ? | 0%
CCCCOc1ccc(C(=O)N2CCCCCC2)cc1 | 11% | 99% | i | -1 | 20 | 0%
C=CC[C@@H]1Cc2c(Br)ccc(Br)c2[C@@H](CC=C)N1 | 15% | -32% | i | 32* | 4 | 0%
c1ccc(CNc2nc(-c3ccccn3)nc3ccccc23)cc1 | 21% | -46% | -84% | -15 | -74* | 0%
COc1ccccc1/C=N\NC(=O)c1ccc(COc2ccc(C)c(C)c2)o1 | 23% | 5.6µM* | -8% | -3 | -12 | ·
CC(=O)Nc1ccc(NC(=O)COC(=O)c2c(-c3ccccc3)noc2C)cc1 | 1% | -23% | -28% | -7 | -8 | 5%
N/C(=N\OC(=O)C1CCCCC1)c1ccccn1 | 4% | 11µM* | -23%[57.5 µM] | 2 | 5 | 0%
NNc1nc2c(-c3cccc(C(F)(F)F)c3)nnn2c2ccccc12 | -40% | -65% | -13% | 32* | 36 | -1%
CCn1nc(NS(=O)(=O)c2ccccc2)c2cc3cc(C)ccc3nc21 | 30% | -9% | i | -9 | -26 | 0%
O=S1(=O)CC(N2CCN(c3ccccn3)CC2)CN1Cc1ccccc1 (stereo not given) | · | 9% | -9% | 7 | -8 | ·
Cc1ccc(C(=O)Nc2nc(-c3ccccc3)c(-c3ccccc3)o2)cc1 | -19% | -70% | -24% | -21 | -85* | 0%
CCN1CC=C2C(C#N)=C(N)C(C#N)(C#N)C(c3cc(Cl)ccc3Cl)C2C1 (stereo not given) | 20%[11.4 µM] | -25% | -5%[57.5 µM] | -18 | -90* | 0%
COc1ccc(NC(=O)c2sccc2C)cn1 | -14% | 7.9µM* | i | -2 | 10 | 0%
CC(C)(C)CC(=O)OCC(=O)[C@@]12OC(C)(C)O[C@@H]1C[C@H]1[C@@H]3CCC4=CC(=O)C=C[C@]4(C)[C@@]3(F)[C@@H](O)C[C@@]12C | · | · | · | -7 | · | ·
COC(=O)c1c(C)[nH]c(C(=O)OCc2ccc(F)cc2)c1C | -33% | 4.5µM* | i | -5 | 39 | -1%
Cc1ccc(S(=O)(=O)N2CCC[C@H]2C(=O)OCC(=O)N2CCc3ccccc32)cc1 | 5% | 1% | i | -11 | -13 | 3%
CC1=NN(C(N)=S)C(=O)C1N=Nc1ccc(O)cc1 (stereo not given) | -25% | 36% | -64% | 16 | -66* | 0%
COc1cc(OC)cc(C(=O)Nc2ccc3nc4n(c(=O)c3c2)CCCCC4)c1 | 7% | 4.5µM* | -20% | 1 | -8 | 0%
CC(C)(C)OC(=O)NCc1ccc(NC(=O)c2nc[nH]c2C(=O)N[C@@H](Cc2ccccc2)C(=O)OCc2ccccc2)cc1 | -4% | -82% | -15% | 31* | 32 | 0%
O=C(OCc1ccccc1)c1cccc(-c2nnc(-c3ccccc3)o2)c1 | -3% | -23% | -20%[57.5 µM] | 38* | 25 | -1%
Cc1cc(C)cc(C(O)c2ncc(-c3cccc(F)c3)[nH]2)c1 (stereo not given) | · | -11% | i | -5 | 0 | ·
Cc1ccc(-n2c(SCC(=O)N3CCc4ccccc43)nc3c([nH]c4ccccc43)c2=O)cc1 | 18% | 17% | 7% | -8 | · | ·
CCOC(=O)CC(=O)Nc1nc2ccccc2s1 | 16% | 1% | -7% | -16 | -13 | 0%
COc1ccc(CNC(=O)Nc2cccc(Cl)c2)cc1 | 13% | 7.1µM* | -31% | -4 | 0 | -2%
N#CC1=C(SCC(=O)Nc2cccc3cccnc23)NC(=O)C(C#N)C12CCCCC2 (stereo not given) | -7% | 0% | -28% | 39* | 35 | 0%
SMILES | RGS4 inhibitor | BRCA1 expr up | PTHR1 ag | D3 ag | DRD3 antagonist | B2AR arrestin
O=c1[nH]c(COc2ccc(Cl)cc2Br)nc2ccccc12 | -29% | ? | -58% | -12 | -4 | 0%
C[C@H](O)[C@@H]1CN2CCc3c([nH]c4ccccc34)[C@@H]2C[C@@H]1N(C)C(=O)Nc1cc(Cl)cc(Cl)c1 | · | -30% | -23% | -15 | -50* | ·
Cc1nnc(NC(=O)C2CC(=O)N(c3ccccc3)C2)s1 (stereo not given) | -33% | -8% | i | -5 | -14 | 0%
Brc1ccc(OCc2ccccc2)c(CNCc2ccncc2)c1 | 23% | -39% | -35% | -40 | -62* | -1%
O=C(O)CN1C(=O)C=CC1=O | · | 1% | i | -1 | -19 | ·
CCOC(=O)c1cnc(SCc2cccc(C)c2)nc1N | -7% | 10µM* | -2%[57.5 µM] | -3 | 3 | 0%
Cc1cc(OCc2cc(C(=O)N(C)CCc3cnn(C)c3)no2)cc(C)c1Cl | 22% | 10µM* | -26% | -2 | -20 | 0%
CC1(C(=O)Nc2cnc3ccccc3c2)CCN1C(=O)CCc1ccccc1 (stereo not given) | · | -18% | -36% | 54* | 0 | ·
CCOC(=O)CC1=NN(c2ccccc2)C(=O)C1 | -8% | -22% | -22% | 2 | 12 | 0%
CCCS(=O)(=O)NC(=O)C1(C)CCN(C(=O)c2cccnc2Oc2ccccc2)C1 (stereo not given) | · | 0% | i | 4 | 10 | ·
COc1cc(NC(=O)c2cc3cccc(OC)c3o2)cc(C(=O)Nc2cccc(C(F)(F)F)c2)c1 | -41% | -42% | -4% | 46* | 133 | 0%
Cc1cc(/C=C(\C#N)C(=O)Nc2ccccc2)c(C)n1-c1cccnc1 | 28% | 5.6µM* | -33% | 6 | 2 | 0%
O=C(Nn1cnc2ccccc2c1=O)c1ccc(Br)cc1 | -11% | 23% | -26% | 11 | -2 | -1%
Cc1cccc(-c2nnc(NC(=O)c3ccc(Cl)cc3)o2)c1 | -13% | -51% | -15%[57.5 µM] | -18 | -97* | 0%
O=C(/C=C/c1ccccc1)c1ccc2c(c1)OCCCCO2 | -17% | 2.2µM* | -8%[57.5 µM] | -8 | ? | 0%
CN(C)S(=O)(=O)c1cccc(NC(=O)CSc2ncnc3ccccc23)c1 | 13% | -38% | -96% | 65* | 0 | 0%
CC1(Oc2cccc(C#N)c2)CCN(Cc2ccccc2OC(F)F)C1 (stereo not given) | · | 0% | -72% | -10 | -89* | ·
Cn1cc(CCNC(=O)c2ccc3nc(Cc4ccccc4F)oc3c2)cn1 | 11% | 2.5µM* | -31% | 1 | 4 | 0%
Cc1cc(NC(=O)C(C)C)cc(-c2nc3ncccc3o2)c1O | 14% | -9% | -8% | 1 | · | ·
CC(C)C1NCCc2c1sc1ccccc21 (stereo not given) | -16% | 3% | i | -28 | -61* | ·
N#Cc1nc(-c2ccc(Cl)cc2)oc1NCCc1ccccn1 | 6% | 3.5µM* | i | -2 | -1 | 0%
COc1cccc(-c2noc(COc3ccccc3Cl)n2)c1 | 12% | · | -2% | 7 | · | ·
